Data as given in PubChem BioAssay AID720504 (National Center for Advancing Translational Sciences (NCATS), 2013).
In all, about 360,000 compounds went through this assay and about 10,000 (2.8%) were called active. Inconclusive results (about 4%) are left out. Many of the other results were omitted from the sample, so actives are more common in it than they were. A number with no mark means an inactive call. The call rests on the fitted dose curve; in most records, active means well fitted inhibition curve with a large enough effect; inconclusive means small, poorly fitted or top-dose-only effect; inactive means flat fitted curve, though single readings scatter.

Each molecule was assayed against Serine/threonine-protein kinase PLK1 (Homo sapiens) (UniProt P53350) (assay: qHTS for Inhibitors of PLK1-PDB (polo-like kinase 1 - polo-box domain): Primary Screen). Conditions: Plk1 PBD binding of FITC phosphopeptide, fluorescence polarization.
Chain of Serine/threonine-protein kinase PLK1 (Homo sapiens) (P53350 whole entry, looked up, the tested form may be a part): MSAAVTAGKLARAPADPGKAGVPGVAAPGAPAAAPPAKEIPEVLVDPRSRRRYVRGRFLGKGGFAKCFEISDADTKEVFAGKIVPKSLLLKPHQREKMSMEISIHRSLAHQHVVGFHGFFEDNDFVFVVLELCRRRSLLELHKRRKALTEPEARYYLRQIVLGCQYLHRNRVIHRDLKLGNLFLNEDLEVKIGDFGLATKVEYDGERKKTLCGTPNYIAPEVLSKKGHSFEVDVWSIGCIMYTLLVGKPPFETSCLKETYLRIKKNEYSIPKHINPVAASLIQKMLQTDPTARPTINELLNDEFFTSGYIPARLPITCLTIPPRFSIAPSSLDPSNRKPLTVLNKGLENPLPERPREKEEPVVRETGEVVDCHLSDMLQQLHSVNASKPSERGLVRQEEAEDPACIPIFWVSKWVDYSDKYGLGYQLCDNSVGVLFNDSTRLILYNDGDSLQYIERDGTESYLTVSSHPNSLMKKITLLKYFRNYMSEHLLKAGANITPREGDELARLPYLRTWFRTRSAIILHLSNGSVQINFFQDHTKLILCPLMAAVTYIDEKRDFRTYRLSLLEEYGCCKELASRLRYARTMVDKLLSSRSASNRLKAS
Further: nearly all actives have a fitted effect of over 65% in size.
On the % scale 0 is the no-effect control and ±100 the full control effect; potency means the concentration at half of the fitted maximal effect.
Wherever max response, negative = inhibition is given: series mostly up to about 57 µM.

Row | SMILES | max response, negative = inhibition [%] | Potency
1 | Cc1c(NC(=O)c2coc(=O)c(Br)c2)c(=O)n(-c2ccccc2)n1C | -12.4 | 
2 | CCOC(=O)[C@]12CCC=C1N(Cc1ccco1)C(=O)[C@H](CC(=O)N1CCSCC1)C2 | -15.1 | 
3 | CCOC(=O)CSc1nc(C)c(Oc2ccc(Cl)cc2Cl)c(=O)[nH]1 | -19.2 | 
4 | COc1ccccc1N1CCN(c2nc(C)cc(=O)[nH]2)CC1 | -12.7 | 
5 | CCC(CC)c1nnc(NC(=O)C2=COCCO2)s1 | -0.0349 | 
6 | CC(CCc1ccccc1)NC(=O)c1ccc(Br)o1 (centres undefined) | -7.05 | 
7 | COc1cccc(NC(=O)CN2CCN(CC(=O)Nc3ccccc3Cl)CC2)c1 | -1.84 | 
8 | Cc1nonc1C(=O)N/N=C/c1ccc(O)cc1 | -1.21 | 
9 | COc1ccc(-n2nc3c(N4CCC(C(=O)NCc5ccccc5)CC4)nnc(C)c3c2C)cc1 | -9.59 | 
10 | COc1cc(/C=C/C(=O)OCC(=O)NC(=O)NCc2ccccc2)ccc1OCC#N | -6.76 | 
11 | CN1CCN(c2ccc3c(c2)OC[C@H](Cc2ccccc2)NS3(=O)=O)CC1 | 0.181 | 
12 | CC(C)C[C@H]1CNC(=O)C(=O)N1C[C@H]1CCCN1C[C@H](Cc1ccc(O)cc1)N1C[C@H](CC(C)C)N(CC2CCCCCC2)C(=O)C1=O | -0.278 | 
13 | CC(C)c1cccc(-c2csc(C(O)c3ccccc3)n2)c1 (centres undefined) | -9.83 | 
14 | CCOC(=O)[C@]12CCC=C1N(Cc1cccc3ccccc13)C(=O)[C@H](CC(=O)NCc1cccc(C(F)(F)F)c1)C2 | -6.42 | 
15 | O=C(c1cc(C2CCCCN2S(=O)(=O)c2ccccc2)on1)N1CCOCC1 (centres undefined) | 3.83 | 
16 | COc1cc(OC)c(C(=O)NCc2ccc3c(c2)OCO3)cc1OC | -15 | 
17 | CCCCCCCCCCOC(=O)Cn1c(COc2ccc(C)cc2)[n+](C)c2ccccc21 | -18.7 | 
18 | O=C(COC(=O)c1ccccc1)Nc1cccc(S(=O)(=O)N2CCOCC2)c1 | 10.6 | 
19 | O=C(c1cc(-c2ccc(F)cc2)on1)N1CCN(c2ccc(F)cc2)CC1 |  | 26.7 µM (active)
20 | CCOC(=O)C1=CC[C@@H](c2ccccc2)N(S(=O)(=O)c2ccc(C)cc2)[C@H]1c1cccc(OC)c1 | -10.4 | 
21 | COc1ccc(C=C2CCC3C(CCCC34OCCO4)C2=O)cc1 (centres undefined) | -14.1 | 

Row | SMILES | max response, negative = inhibition [%] | Potency
22 | CCCNC(=O)C1(C)CCN(Cc2csc(-c3ccc(Cl)cc3)n2)C1 (centres undefined) | -6.86 | 
23 | COc1cc(-c2nnc(NC(=O)CS(=O)(=O)c3ccc(Cl)cc3)o2)cc(OC)c1OC | -18.2 | 
24 | CNS(=O)(=O)c1ccc(NC(=O)C2CC(=O)N(c3ccc(Cl)cc3)C2)cc1 (centres undefined) |  | 26.7 µM (active)
25 | O=C1CSC(=S)N1/N=C/c1ccc(O)c([N+](=O)[O-])c1 |  | 23.8 µM (active)
26 | COCCCn1c(=O)/c(=C/c2ccccc2OC(C)C)s/c1=C(\C#N)C(=O)Nc1ccc(C(=O)O)cc1 | -29.5 | 
27 | CCCCC(=O)NNC(=S)NC(=O)C(c1ccccc1)c1ccccc1 |  | 26.7 µM (active)
28 | CCOC(=O)Nc1sc(C(=O)N(C)C)c(C)c1C(=O)OCC | -6.39 | 
29 | COc1ccc(-c2cc(NC=O)c3ncc(-c4cc(OC)c(OC)c(OC)c4)n3c2)c(OC)c1 | -18.1 | 
30 | Cc1ccc(S(=O)(=O)/N=C(/Nc2ccccn2)c2ccc(Cl)cc2)cc1 | -1.19 | 
31 | COc1cccc(NC(=O)C2(C)CCN2C(=O)CCC2CCCC2)c1 (centres undefined) | 1.49 | 
32 | COc1cccc(NC(=O)Cn2cnc3sc(C)c(S(=O)(=O)N4CCN(C)CC4)c3c2=O)c1 |  | 8.44 µM (active)
33 | O=C(N[C@H]1CC[C@H](CC(=O)N2CCCCC2)O[C@@H]1CO)c1cccc(F)c1 | 6.09 | 
34 | FC(F)(F)Oc1ccccc1C(c1nnnn1C1CCCCC1)N1CCN(C/C=C/c2ccccc2)CC1 (centres undefined) | -10.7 | 
35 | O=C(NCCS(=O)(=O)N1CCN(c2ccccc2)CC1)c1cc(=O)c2ccccc2o1 | -10.4 | 
36 | CC1CCN(S(=O)(=O)c2ccc(S(=O)(=O)NCc3cccnc3)cc2)CC1 | -9.09 | 
37 | Nc1ncnc2c1ncn2[C@@H]1O[C@H](C(=O)N2CCCN(Cc3ccccc3F)CC2)[C@@H](O)[C@H]1O | -0.717 | 
38 | CC1CCC(NS(=O)(=O)c2ccc3c(c2)n(C)c(=O)c(=O)n3C)CC1 (centres undefined) | -1.85 | 
39 | CNc1cncc(-c2cccc(C(=O)N3CCOCC3)c2)n1 | -3.85 | 
40 | O=C(Nc1cccc2ccccc12)NC1CC1 | -14.1 | 
41 | COc1ccc(S(=O)(=O)Nc2ccc(O)c(Sc3nc4ccccc4s3)c2)cc1 |  | 16.8 µM (active)
42 | Cc1ccc(S(=O)(=O)NCCSc2ccccc2)cc1[N+](=O)[O-] | 1.72 | 

Row | SMILES | max response, negative = inhibition [%] | Potency
43 | CCOC(=O)Cc1csc(NC(=O)CSc2ccc(Br)cc2)n1 | -1.13 | 
44 | COc1ccc(-c2nc3ccc(Br)cn3c2Cc2ccc(C)cc2)cc1OC | -11 | 
45 | CC(C(=O)O)N1C(=O)c2cccc3cccc1c23 (centres undefined) | -10.8 | 
46 | Brc1ccc(C2=CC(c3ccco3)n3ncnc3N2)cc1 (centres undefined) |  | 23.8 µM (active)
47 | Cc1ccc(SCc2cc(=O)[nH]c(N3CCCCC3)n2)cc1 | -8.91 | 
48 | Cc1cn([C@H]2C[C@H](O)[C@@H](/C=C/C(=O)NCCCc3ccccc3)O2)c(=O)[nH]c1=O | -13.1 | 
49 | CC(=O)Nc1ccc(NC(=O)CSc2nnc(C3CC3)n2-c2ccccc2)cc1 | 7.6 | 
50 | CCOC(=O)c1c(N)sc2c1CCCC2=O | -6.68 | 
51 | CC1COc2ccccc2N1C(=O)c1ccc(F)cc1 (centres undefined) | -6.97 | 
52 | C[C@H]1COc2cc(N3CCSCC3)ccc2S(=O)(=O)N1 | -1.34 | 
53 | COc1ccc(-c2cnc3c(c2)C(=O)N([C@H](C)CO)C[C@@H](C)[C@H](CN(C)Cc2ccccc2)O3)cc1 | -12.1 | 
54 | CCn1c(/C=N/NC(=O)c2ccc(OC)cc2)nc2ccccc21 | 1.71 | 
55 | COc1cc(=O)[nH]c(=O)n1C(=O)Cc1ccccc1 |  | 2.99 µM (active)
56 | CCC(=O)NC(=S)Nc1ccc(NC(=O)c2ccco2)c(Cl)c1 |  | 29.9 µM (active)
57 | O=C(CN1C(=O)C2C3C=CC(C3)C2C1=O)Nc1nc(-c2ccccn2)cs1 (centres undefined) | -7.14 | 
58 | CCOC(=O)C(C)n1cnc2c(nnn2-c2cccc(OC)c2)c1=O (centres undefined) | 1.99 | 
59 | Fc1ccc(OCc2nn3c(Cn4nnc5ccccc54)nnc3s2)cc1 |  | 11.9 µM (active)
60 | CCN(CC)C(=O)C1=C(C)N(Cc2ccc(OC)cc2)C(=O)C(CC(=O)NCc2ccco2)C1 (centres undefined) | 5.53 | 
61 | CCC(CC)C(C(=O)NC1CCCC1)N1CCN(c2cc(C)nc3ccccc23)CC1 (centres undefined) | -1.11 | 
62 | CC1(C(=O)Nc2cccc3cccnc23)CCN1C(=O)CCC1CCCC1 (centres undefined) | 0.774 | 
63 | COc1ccc(NC(=O)C2C3C=CC(C3)C2C(=O)NCc2ccccn2)c(OC)c1 (centres undefined) |  | 26.7 µM (active)

Row | SMILES | max response, negative = inhibition [%] | Potency
64 | O=C(NCc1cccnc1)c1ccc2nc([C@@H]3O[C@H](CO)[C@H](O)[C@H](O)[C@H]3O)[nH]c2c1 | -4.09 | 
65 | COc1cccc(C(O)c2ncc(-c3ccc4ccccc4c3)[nH]2)c1 (centres undefined) | 5.51 | 
66 | COc1ccc(Br)c(Cn2c(C)c(C(=O)NCc3cccs3)sc2=O)c1 | 8.23 | 
67 | O=C(NCCN1CCOCC1)/C(=C/c1ccc(F)cc1)NC(=O)c1ccccc1 | -12.8 | 
68 | CCOC(=O)Cc1csc(NC(=O)CSc2nc(C)cc(=O)[nH]2)n1 |  | 11.9 µM (active)
69 | C1=C(CCNc2ncnc3c2cnn3-c2ccccc2)CCCC1 |  | 3.36 µM (active)
70 | Nc1ccccc1SC(C[N+](=O)[O-])c1ccccc1 (centres undefined) |  | 0.752 µM (active)
71 | Cc1cc(C)c2c(=O)n3c(nc2c1)C(CC(C)C)NC(=O)c1cc2ccccc2cc1-3 (centres undefined) | 1.09 | 
72 | COC(=O)c1sc(N2CCN(Cc3ccccc3)CC2)nc1N | -4.47 | 
73 | CC1Cc2[nH][nH]c(=O)c2C(C2CCCC2)O1 (centres undefined) | -5.58 | 
74 | CCN(C(=O)CSc1ncn[nH]1)c1cccc2ccccc12 | -2.53 | 
75 | CSc1ccc(CN2CCC2(C)C(=O)Nc2ccc(C)c(O)c2)cc1 (centres undefined) | 4.93 | 
76 | CCOC(=O)C(NC(C)=O)C(=O)Nc1ccc(OC)cc1 (centres undefined) | -7.21 | 
77 | CC1=NN(C(=O)Cc2ccc(C)cc2)C(O)(c2cccnc2)C1 (centres undefined) |  | 23.8 µM (active)
78 | CCn1c(CSc2ncccn2)nnc1SCC(=O)N1c2ccccc2CC1C (centres undefined) | -13 | 
79 | COc1ccc(-c2ccc(C(=O)NC(C)C)c3occc23)c(C)c1 | -5.99 | 
80 | COC(=O)c1ccc(CN2C(=O)C(Cc3ccccc3)ON=C2c2ncccc2C)o1 (centres undefined) | 5.05 | 
81 | CC(C)Nc1nc(NCCOc2ccccc2Cl)c2sccc2n1 | 4.77 | 
82 | CCN(C(=O)CSc1cccc[n+]1[O-])c1ccccc1 | 4.89 | 
83 | COc1ccc(C(=O)NNC(=O)c2cc(C)[nH]n2)cc1 | -5.72 | 
84 | O=C(/C=C/NNC(=O)c1cccc(Br)c1)c1ccccc1 | -5.78 | 
